PubChem BioAssay AID651949 (Broad Institute, 2012)
Entries with a potency or affinity are not part of this list. Unmarked numbers belong to inactive results.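 How the source made its calls: active means compounds lowering cell ATP signal whose fitted half-maximal concentration is at most twice the top tested dose; inconclusive means flat curve with 30 to 70% signal loss, or poor fit; inactive means the rest.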

Experiment: viability loss in HEK293T cells – cell-based, CellTiter-Glo luminescence, dry powder, set 6, cytotoxicity control, dose response (AID 651949)
Conditions: CellTiter-Glo ATP luminescence, 48 h; series mostly up to 26 µM; activity change, negative = cytotoxicity: at the top concentration
In the case of `FC(F)(F)c1ccc(CSc2nnc(-c3ccccc3)o2)cc1`, the “activity change, negative = cytotoxicity” value is reported as -5.71%. In the case of `COc1ccc(-c2nnc(SCc3ccccc3)o2)cc1`, the “activity change, negative = cytotoxicity” value is reported as -4.21%. For `c1ccc(Cn2cc(CSc3nnc(-c4ccccc4)o3)nn2)cc1`, the “activity change, negative = cytotoxicity” value was 2.94%. For `CS(=O)(=O)c1ccc(-c2nnc(SCc3ccccc3)o2)cc1`, the “activity change, negative = cytotoxicity” value was -12.1%. For `FC(F)(F)Oc1ccc(-c2nnc(SCc3ccccc3)o2)cc1`, the “activity change, negative = cytotoxicity” value was -17.4%. In the case of `FC1(F)CCN(CCSc2nnc(-c3ccccc3)o2)CC1`, the “activity change, negative = cytotoxicity” value is reported as -15.2%. For `FC(F)(F)CNCCSc1nnc(-c2ccccc2)o1`, the “activity change, negative = cytotoxicity” value was -0.89%. For `c1ccc(CCc2nnc(SCc3ccccc3)o2)cc1`, the “activity change, negative = cytotoxicity” value was -20.1%. For `Cc1cccc(-c2nnc(SCc3ccccc3)o2)c1`, the “activity change, negative = cytotoxicity” value was 16.8%. In the case of `c1ccc(-c2nnc(SCCN3CCN(c4ccccc4)CC3)o2)cc1`, the “activity change, negative = cytotoxicity” value is reported as -23.5%. For `c1ccc(-c2nnc(SCCN3CCOCC3)o2)cc1`, the “activity change, negative = cytotoxicity” value was 5.28%. For `c1ccc(-c2nnc(SC(c3ccccc3)c3ccccc3)o2)cc1`, the “activity change, negative = cytotoxicity” value was -24.1%. With `c1ccc(Cn2cc(CSc3nnc(C4CCCC4)o3)nn2)cc1` the “activity change, negative = cytotoxicity” value was -3.83%. For `N#Cc1ccc(CSc2nnc(-c3ccccc3)o2)cc1`, the “activity change, negative = cytotoxicity” value was 5.71%. For `c1ccc(CSc2nnc(-c3ccc(-c4ccccc4)cc3)o2)cc1`, the “activity change, negative = cytotoxicity” value was -14.9%. In the case of `Fc1ccccc1-c1nnc(SCc2ccccc2)o1`, the “activity change, negative = cytotoxicity” value is reported as 25.8%. In the case of `CSc1nnc(-c2ccccc2)o1`, the “activity change, negative = cytotoxicity” value is reported as 8.23% [at 120 µM]. With `Clc1cccc(CSc2nnc(-c3ccccc3)o2)c1` the “activity change, negative = cytotoxicity” value was -22.5%. For `Fc1cccc(-c2nnc(SCc3ccccn3)o2)c1`, the “activity change, negative = cytotoxicity” value was -20.9%. With `Cc1ccccc1CSc1nnc(-c2ccccc2)o1` the “activity change, negative = cytotoxicity” value was -19.8%. With `c1ccc(-c2nnc(SCc3cscn3)o2)cc1` the “activity change, negative = cytotoxicity” value was -17%. For `COCCSc1nnc(-c2ccccc2)o1`, the “activity change, negative = cytotoxicity” value was -18.8%. For `COc1ccc(CSc2nnc(-c3ccc(Cl)cc3)o2)nc1`, the “activity change, negative = cytotoxicity” value was -8.42%. With `c1ccc(Sc2nnc(-c3ccccc3)o2)cc1` the “activity change, negative = cytotoxicity” value was -13.6%. For `O=C(Cc1ccccc1)C(C(=O)c1nnc(-c2ccccc2)o1)c1ccccc1` (centres undefined), the “activity change, negative = cytotoxicity” value was -8.86%. In the case of `c1ccc(-c2nnc(SC3CCCCC3)o2)cc1`, the “activity change, negative = cytotoxicity” value is reported as -2.18%. With `Cc1ccc(-c2nnc(SCc3ccccc3)o2)cc1` the “activity change, negative = cytotoxicity” value was -14.3%. In the case of `Fc1ccc(CSc2nnc(-c3cccnc3)o2)cc1`, the “activity change, negative = cytotoxicity” value is reported as 5.85%. With `c1ccc(CSc2nnc(-c3ccncc3)o2)nc1` the “activity change, negative = cytotoxicity” value was -13.5%. With `FC(F)(F)Oc1ccccc1-c1nnc(SCc2ccccc2)o1` the “activity change, negative = cytotoxicity” value was 8.46%. With `Fc1ccc(-c2nnc(SCc3ccccn3)o2)cc1` the “activity change, negative = cytotoxicity” value was -5.83%. With `N#Cc1cccc(CSc2nnc(-c3ccccc3)o2)c1` the “activity change, negative = cytotoxicity” value was -16.9%. In the case of `c1ccc(CSc2nnc(-c3ccccn3)o2)cc1`, the “activity change, negative = cytotoxicity” value is reported as -16.3%. For `Clc1cccc(-c2nnc(SCc3ccccc3)o2)c1`, the “activity change, negative = cytotoxicity” value was 13%. In the case of `FC(F)(F)c1cccc(-c2nnc(SCc3ccccc3)o2)c1`, the “activity change, negative = cytotoxicity” value is reported as -5.54%. For `c1ccc(-c2nnc(SCc3ncco3)o2)cc1`, the “activity change, negative = cytotoxicity” value was 3.27%. For `Clc1ccc(-c2nnc(SCc3cn(Cc4ccccc4)nn3)o2)cc1`, the “activity change, negative = cytotoxicity” value was 16.9%. With `COc1cccc(CSc2nnc(-c3ccccc3)o2)c1` the “activity change, negative = cytotoxicity” value was -8.87%. In the case of `FC(F)(F)Oc1cccc(-c2nnc(SCc3ccccc3)o2)c1`, the “activity change, negative = cytotoxicity” value is reported as 1.38%.
